From PubChem BioAssay (Tox21)
Values without a mark were called inactive. Records with an inconclusive call do not appear. Entries that show only a call come without a potency. Activity calls are given as the source filed them. Unless noted, the call rests on the fitted dose curve.

Assays:
[1] = target: Androgen receptor (Homo sapiens) (UniProt P10275); experiment: qHTS assay to identify small molecule agonists of the androgen receptor (AR) signaling pathway in the presence of an antagonist (AID 1259381); further: nearly all actives have a fitted effect of over 15% in size
Summary of the method: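 MDA-kb2 human breast carcinoma cells carrying an MMTV-luciferase reporter (AR- and GR-responsive) were treated with compounds at 15 concentrations plus 3.0uM final nilutamide for 16hr at 37C without CO2; luminescence was read after ONE-Glo addition.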

[2] = qHTS assay to identify small molecule antagonists of the estrogen receptor beta (ER-beta) signaling pathway - cell viability counter screen (AID 1259382; active means well fitted curve in the direction sought with a large enough effect in the repeat runs; an effect the other way counts as inactive or inconclusive;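 further: HEK293T cells carrying ER-beta-UAS-bla reporter stimulated with estradiol; series mostly up to about 92 µM; nearly all actives have a fitted effect of over 55% in size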)
Summary of the method: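 ER-beta-UAS-bla HEK293T cells (2,000/well, 2% charcoal-stripped FBS) were pre-incubated 6 hr at 37C, then given compound plus 1nM final 17-beta-estradiol for 16 hr. Viability was read in the same wells by CellTiter-Glo luminescence after 30 min at room temperature.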

[3] = target: Estrogen receptor (Homo sapiens) (UniProt P03372); experiment: qHTS assay to identify small molecule agonists of the estrogen receptor alpha (ER-alpha) signaling pathway in the presence of an antagonist (AID 1259383); further: nearly all actives have a fitted effect of over 15% in size; further: potency means the concentration at half of the fitted maximal effect
Summary of the method: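 VM7Luc4E2 cells (endogenous full-length ER-alpha, 4×ERE-luciferase) were precultured 5 days in phenol red-free medium with 10% charcoal-stripped FBS, given 10.0nM ICI-182,780 (final), then treated with compounds at 15 concentrations for 22hr at 37C; luminescence read with ONE-Glo.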

[4] = qHTS assay to identify small molecule agonists or antagonists of the thyroid stimulating hormone receptor (TSHR) signaling pathway - wild type cell line counter screen (AID 1259384)
Summary of the method: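 Wild-type HEK293 cells were plated 18 h at 37 C/5% CO2, pin-dosed with compound plus Ro20-1724 medium, held 30 min at room temperature, then given cAMP-d2 and anti-cAMP-cryptate; fluorescence was read after 1 h. Fifteen concentrations, triplicate.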

[5] = target: Thyrotropin receptor (Homo sapiens) (UniProt P16473); experiment: qHTS assay to identify small molecule antagonists of the thyroid stimulating hormone receptor (TSHR) signaling pathway (AID 1259385); further: nearly all actives have a fitted effect of over 20% in size
Summary of the method: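 TSHR-HEK293 cells were plated and held 18 h at 37C/5% CO2, then given compound plus Ro20-1724 and stimulated with TSH at 1.5 ng/mL final. After 30 min at room temperature, cAMP was detected with cAMP-d2/anti-cAMP-cryptate (1 h) by fluorescence.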

[6] = qHTS assay to identify small molecule agonists of the estrogen receptor alpha (ER-alpha) signaling pathway in the presence of an antagonist - cell viability counter screen (AID 1259386; active means well fitted curve in the direction sought with a large enough effect in the repeat runs; an effect the other way counts as inactive or inconclusive;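 further: series mostly up to about 92 µM; cells exposed to compounds for 22 h at 37 °C before the viability read; nearly all actives have a fitted effect of over 30% in size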)
Summary of the method: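 VM7Luc4E2 cells (endogenous full-length ER-alpha, 4×ERE-luciferase) were held 5 days in phenol red-free medium with 10% charcoal-stripped FBS, plated, then given 10.0nM ICI-182,780 and compounds at 15 concentrations for 22hr at 37C; viability read by CellTiter-Fluor fluorescence.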

[7] = target: Progesterone receptor (Homo sapiens) (UniProt P06401); experiment: qHTS assay to identify small molecule agonists of the progesterone receptor (PR) signaling pathway (AID 1346784); further: nearly all actives have a fitted effect of over 30% in size
Summary of the method: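 Agonist mode, quantitative HTS format in a HEK 293T line expressing a UAS-controlled beta-lactamase reporter; 16 hr compound exposure at 37C in 2% charcoal-stripped FBS, then LiveBLAzer B/G FRET fluorescence.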

[8] = target: Progesterone receptor (Homo sapiens) (UniProt P06401); experiment: qHTS assay to identify small molecule antagonists of the progesterone receptor (PR) signaling pathway (AID 1346795; active means well fitted inhibition curve with a large enough effect in the signal ratio in the repeat runs, not every such curve was filed as active; the % refers to the signal ratio; further: potency means the concentration at half of the fitted maximal effect)
Summary of the method: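 HEK293T PR-UAS-bla reporter cells in charcoal-stripped serum (2%) received compound after a 6 hr settling period, followed by R5020 agonist at 1 nM final; 16 hr incubation preceded the FRET substrate step and fluorescence measurement.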

[9] = qHTS assay to identify small molecule antagonists of the progesterone receptor (PR) signaling pathway - cell viability counter screen (AID 1346798; active means well fitted curve in the direction sought with a large enough effect in the repeat runs; an effect the other way counts as inactive or inconclusive; further: series mostly up to about 92 µM; nearly all actives have a fitted effect of over 50% in size)
Summary of the method: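 Same-well multiplex: after 16 hr at 37C with compound and R5020 stimulation, HEK293T cells carrying a UAS-bla reporter received LiveBLAzer substrate (2 hr RT), then CellTiter-Glo (30 min RT) for luminescent viability.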

[10] = qHTS assay to identify small molecule agonists of the progesterone receptor (PR) signaling pathway - cell viability counter screen (AID 1346799); further: nearly all actives have a fitted effect of over 45% in size
Summary of the method: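 Counter screen for cytotoxicity: compound-treated PR-UAS-bla HEK293T cells (16 hr, 37C, 5% CO2) were assayed with CellTiter-Glo, luminescence measured after 30 min at room temperature.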

Chain of Progesterone receptor (Homo sapiens) (P06401 whole entry, looked up): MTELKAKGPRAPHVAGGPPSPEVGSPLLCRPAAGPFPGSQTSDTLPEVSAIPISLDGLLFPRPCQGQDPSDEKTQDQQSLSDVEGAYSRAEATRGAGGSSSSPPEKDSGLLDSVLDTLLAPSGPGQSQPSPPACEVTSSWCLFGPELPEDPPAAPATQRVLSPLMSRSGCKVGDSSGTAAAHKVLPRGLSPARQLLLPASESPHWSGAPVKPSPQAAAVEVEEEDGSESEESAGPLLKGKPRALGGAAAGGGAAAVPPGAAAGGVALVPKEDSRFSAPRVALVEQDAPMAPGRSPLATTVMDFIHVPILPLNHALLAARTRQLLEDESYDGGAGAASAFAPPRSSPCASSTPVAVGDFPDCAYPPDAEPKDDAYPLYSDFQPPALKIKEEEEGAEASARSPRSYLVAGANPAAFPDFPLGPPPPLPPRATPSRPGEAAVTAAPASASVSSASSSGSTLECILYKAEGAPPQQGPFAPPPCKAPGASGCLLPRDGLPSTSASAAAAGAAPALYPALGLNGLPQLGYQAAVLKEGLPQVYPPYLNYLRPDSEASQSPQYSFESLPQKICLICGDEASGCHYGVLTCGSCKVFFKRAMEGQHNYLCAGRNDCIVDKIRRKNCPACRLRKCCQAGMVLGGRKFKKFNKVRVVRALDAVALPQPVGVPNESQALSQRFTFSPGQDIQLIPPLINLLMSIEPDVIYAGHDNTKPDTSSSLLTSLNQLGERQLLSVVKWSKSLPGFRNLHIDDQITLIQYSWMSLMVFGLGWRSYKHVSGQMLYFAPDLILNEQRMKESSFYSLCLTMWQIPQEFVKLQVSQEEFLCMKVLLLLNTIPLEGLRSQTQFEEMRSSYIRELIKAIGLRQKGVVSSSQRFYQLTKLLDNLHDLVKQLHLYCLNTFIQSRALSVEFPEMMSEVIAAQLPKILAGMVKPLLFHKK
Chain of Estrogen receptor (Homo sapiens) (P03372 whole entry, looked up): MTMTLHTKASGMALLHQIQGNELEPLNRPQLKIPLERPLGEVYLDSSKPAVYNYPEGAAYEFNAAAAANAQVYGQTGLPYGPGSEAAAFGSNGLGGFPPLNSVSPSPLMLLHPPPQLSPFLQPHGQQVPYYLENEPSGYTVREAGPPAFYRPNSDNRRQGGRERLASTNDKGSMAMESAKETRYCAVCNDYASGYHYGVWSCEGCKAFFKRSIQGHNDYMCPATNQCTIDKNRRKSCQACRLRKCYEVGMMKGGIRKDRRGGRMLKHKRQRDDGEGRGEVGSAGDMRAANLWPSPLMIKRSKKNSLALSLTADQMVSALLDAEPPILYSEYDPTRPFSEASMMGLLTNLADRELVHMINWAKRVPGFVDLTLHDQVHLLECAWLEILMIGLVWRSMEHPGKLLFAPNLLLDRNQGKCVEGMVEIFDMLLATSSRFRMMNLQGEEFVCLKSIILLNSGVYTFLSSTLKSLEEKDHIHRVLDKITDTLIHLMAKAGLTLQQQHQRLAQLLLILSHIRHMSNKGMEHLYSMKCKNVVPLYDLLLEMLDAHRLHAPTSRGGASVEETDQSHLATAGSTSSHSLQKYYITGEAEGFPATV
Chain of Thyrotropin receptor (Homo sapiens) (P16473 whole entry, looked up): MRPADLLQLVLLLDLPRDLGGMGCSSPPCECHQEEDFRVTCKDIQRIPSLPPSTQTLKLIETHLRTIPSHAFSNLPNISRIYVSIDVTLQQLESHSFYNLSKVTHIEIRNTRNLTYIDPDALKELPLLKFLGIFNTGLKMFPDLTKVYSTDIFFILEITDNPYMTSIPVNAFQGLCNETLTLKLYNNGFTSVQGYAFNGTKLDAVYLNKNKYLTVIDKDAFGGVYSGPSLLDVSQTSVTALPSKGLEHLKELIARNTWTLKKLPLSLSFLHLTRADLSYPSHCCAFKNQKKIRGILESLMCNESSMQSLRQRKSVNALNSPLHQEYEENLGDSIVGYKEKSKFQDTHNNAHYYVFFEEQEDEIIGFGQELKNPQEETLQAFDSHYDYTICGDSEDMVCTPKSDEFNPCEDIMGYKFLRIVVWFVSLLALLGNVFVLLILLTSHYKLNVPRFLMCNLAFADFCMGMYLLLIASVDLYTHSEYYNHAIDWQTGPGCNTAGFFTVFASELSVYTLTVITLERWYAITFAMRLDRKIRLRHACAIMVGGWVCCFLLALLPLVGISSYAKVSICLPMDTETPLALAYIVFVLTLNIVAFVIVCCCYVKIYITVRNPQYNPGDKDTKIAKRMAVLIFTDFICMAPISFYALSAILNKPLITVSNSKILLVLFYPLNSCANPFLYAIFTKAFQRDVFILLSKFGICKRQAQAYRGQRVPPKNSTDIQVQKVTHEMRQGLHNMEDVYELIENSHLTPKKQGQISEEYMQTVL
Chain of Androgen receptor (Homo sapiens) (P10275 whole entry, looked up): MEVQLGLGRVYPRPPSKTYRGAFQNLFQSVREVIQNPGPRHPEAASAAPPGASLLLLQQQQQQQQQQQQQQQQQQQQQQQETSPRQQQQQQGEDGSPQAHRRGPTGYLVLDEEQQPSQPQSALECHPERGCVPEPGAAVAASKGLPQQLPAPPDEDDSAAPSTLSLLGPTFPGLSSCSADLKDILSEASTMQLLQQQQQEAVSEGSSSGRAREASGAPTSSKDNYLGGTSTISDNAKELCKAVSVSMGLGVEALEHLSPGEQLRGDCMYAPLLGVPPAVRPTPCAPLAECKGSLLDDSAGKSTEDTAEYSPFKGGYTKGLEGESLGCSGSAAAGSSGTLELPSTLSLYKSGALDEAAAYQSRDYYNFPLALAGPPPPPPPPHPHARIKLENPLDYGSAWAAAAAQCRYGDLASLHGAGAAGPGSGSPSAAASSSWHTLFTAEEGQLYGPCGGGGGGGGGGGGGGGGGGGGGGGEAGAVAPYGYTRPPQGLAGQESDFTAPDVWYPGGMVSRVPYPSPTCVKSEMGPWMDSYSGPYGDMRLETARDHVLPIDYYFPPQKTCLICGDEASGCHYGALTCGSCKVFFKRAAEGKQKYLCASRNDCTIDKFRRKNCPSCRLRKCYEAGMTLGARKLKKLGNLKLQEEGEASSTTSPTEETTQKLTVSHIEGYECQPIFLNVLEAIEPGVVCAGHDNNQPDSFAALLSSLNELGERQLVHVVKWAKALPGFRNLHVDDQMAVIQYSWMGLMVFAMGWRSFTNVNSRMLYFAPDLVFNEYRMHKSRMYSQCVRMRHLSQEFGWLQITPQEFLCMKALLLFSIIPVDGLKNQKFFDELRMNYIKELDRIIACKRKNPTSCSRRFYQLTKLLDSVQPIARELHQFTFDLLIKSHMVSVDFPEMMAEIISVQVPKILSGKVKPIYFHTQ

Row | Structure (SMILES) | outcome [1] | outcome [2] | Potency [3] | outcome [4] | outcome [5] | outcome [6] | Potency [7] | Potency [8] | outcome [9] | outcome [10]
1 | O=C(CCCl)NCCc1ccccc1 | inactive | inactive | inactive | inactive | inactive | inactive | inactive | inactive | inactive | inactive
2 | CC(=O)O[C@@H]1CC2CCC1(C)C2(C)C (stereo partly specified) | inactive | inactive | – | inactive | inactive | inactive | inactive | inactive | inactive | inactive
3 | COC(=O)CCCCC(CCSS/C(CCO)=C(\C)N(C=O)Cc1cnc(C)nc1N)SC(C)=O (stereo unspecified) | inactive | inactive | inactive | inactive | inactive | inactive | inactive | inactive | inactive | inactive
4 | CCO | inactive | inactive | inactive | inactive | inactive | inactive | inactive | inactive | inactive | inactive
5 | CCC(C)OC(C)CC (stereo unspecified) | inactive | inactive | inactive | inactive | inactive | – | inactive | – | inactive | –
6 | [O-][n+]1cccc(/C(Cl)=N/OC[C@@H](O)CN2CCCCC2)c1 | inactive | inactive | inactive | – | – | – | inactive | inactive | inactive | inactive
7 | CC(=O)OC1CCCCC1C(C)(C)C (stereo unspecified) | inactive | inactive | inactive | inactive | inactive | inactive | inactive | inactive | inactive | inactive
8 | CC(C)NC(=O)c1ccc(C=O)cc1 | inactive | inactive | – | inactive | inactive | inactive | inactive | inactive | inactive | inactive
9 | OC[C@H]1O[C@@H](O[C@@H]2[C@@H](CO)O[C@](O)(CO)[C@H]2O)[C@H](O)[C@@H](O)[C@H]1O | inactive | inactive | inactive | inactive | inactive | inactive | inactive | inactive | inactive | inactive
10 | COC(=O)c1cc(Cl)cc(Cl)c1 | inactive | inactive | inactive | inactive | inactive | inactive | inactive | inactive | inactive | inactive
11 | COc1cc(OC)nc(O[C@H](C(=O)O)C(OC)(c2ccccc2)c2ccccc2)n1 | inactive | inactive | inactive | inactive | inactive | inactive | inactive | – | – | inactive
12 | Cc1c(C(=O)c2c[nH]n(C)c2=O)ccc(S(C)(=O)=O)c1C1=NOCC1 | inactive | inactive | inactive | – | – | inactive | inactive | inactive | inactive | inactive
13 | COCCc1ccccn1 | inactive | inactive | inactive | inactive | inactive | – | inactive | inactive | inactive | inactive
14 | CCC(=O)Oc1ccc2c(c1)CC[C@@H]1[C@@H]2CC[C@@]2(C)[C@H]1C[C@@H](OC(=O)CC)[C@@H]2OC(=O)CC | inactive | inactive | 75 nM (active) | inactive | inactive | inactive | inactive | 1880 nM (active) | inactive | inactive
15 | O=C(O)CSCC(=O)NC1CCSC1=O (stereo unspecified) | inactive | inactive | – | inactive | inactive | inactive | inactive | inactive | inactive | –
16 | Cc1ccc(C(=O)O)cc1[N+](=O)[O-] | inactive | inactive | inactive | inactive | inactive | inactive | inactive | inactive | inactive | inactive
17 | OC1(c2ccc(Cl)cc2)CCNCC1 | inactive | inactive | inactive | inactive | inactive | – | inactive | inactive | inactive | –
18 | OCC1CCC(CO)CC1 (stereo unspecified) | inactive | inactive | inactive | inactive | inactive | inactive | inactive | inactive | – | inactive
19 | CCCCCCCCCOC(=O)c1ccccc1C(=O)OCCCCCCCCC | inactive | inactive | inactive | inactive | inactive | inactive | inactive | inactive | inactive | –
20 | C/C=C(\C)C(C)=O | inactive | inactive | inactive | inactive | inactive | inactive | inactive | inactive | inactive | inactive
21 | COc1ccc2c(c1)c1c3n2CCN(C)C3=NCC1 | inactive | inactive | inactive | inactive | inactive | inactive | inactive | inactive | inactive | inactive
22 | Nc1nc(-c2ccccc2)c(Br)c(=O)[nH]1 | inactive | inactive | inactive | inactive | inactive | inactive | inactive | inactive | – | inactive
23 | O=C(NCN1CCOCC1)c1cnccn1 | inactive | inactive | inactive | – | – | inactive | inactive | inactive | inactive | inactive
24 | CC(C)C[C@@H]1[C@H](c2ccccc2)OC(=O)N1CCCN1CCCCCC1 | inactive | inactive | inactive | inactive | inactive | inactive | inactive | inactive | – | –
25 | CCOc1ccccc1OCC1CNCCO1 (stereo unspecified) | inactive | inactive | inactive | inactive | inactive | inactive | inactive | inactive | inactive | inactive
26 | CC(S)C(C)S (stereo unspecified) | inactive | inactive | inactive | inactive | inactive | inactive | inactive | inactive | inactive | inactive
